The record followed here is PubChem BioAssay (EPA / NIEHS).

Read-out in assay [1]: Vascular endothelial growth factor receptor 2 (Homo sapiens) (UniProt P35968)
As to the kind of experiment: BSK_4H_VEGFRII: BioMAP Diversity Plus: 4H Assay for Vascular endothelial growth factor receptor 2 (VEGFR2) Biomarker Activity (AID 2283031). Particulars: primary human endothelial cells (HUVEC); actives raise or lower the signal. In short, it runs like this:
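ELISA read-out of VEGFRII in primary human umbilical vein endothelium, taken 24 h after chemical treatment. Responses are expressed relative to DMSO, with bidirectional fitting.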

Read-out in assay [2]: Human Leukocyte Antigen - DR isotype (HLADR), HLA-DRA (gene 3122)
The assay is described as follows: BSK_BE3C_HLADR: BioMAP Diversity Plus: BE3C Assay for Human Leukocyte Antigen - DR isotype (HLADR) Biomarker Activity (AID 2283032). As to conditions: primary human bronchial epithelial cells; actives raise or lower the signal. A digest of the protocol:
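Human primary bronchial epithelial cells in the BE3C system were exposed to chemicals for 24 h, after which HLA-DR levels were quantified by ELISA. Activity was fitted bidirectionally, gain or loss of signal, against DMSO as negative control and baseline.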

Read-out in assay [3]: Vascular cell adhesion molecule 1 (VCAM1), VCAM1 (gene 7412)
The assay is described as follows: BSK_4H_VCAM1: BioMAP Diversity Plus: 4H Assay for Vascular cell adhesion molecule 1 (VCAM1) Biomarker Activity (AID 2283033).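 Also: cell-surface VCAM-1 protein measured by ELISA.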 Particulars: primary human endothelial cells (HUVEC); actives raise or lower the signal. A digest of the protocol: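 Primary human umbilical vein endothelial cells were exposed to chemicals for 24 h, after which VCAM-1 was quantified by ELISA. Responses were fitted bidirectionally against DMSO as negative control and activity baseline.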

Read-out in assay [4]: Interferon-gamma inducible Protein 10 (IP10), CXCL10 (gene 3627)
As to the kind of experiment: BSK_BE3C_IP10: BioMAP Diversity Plus: BE3C Assay for Interferon-gamma inducible Protein 10 (IP10) Biomarker Activity (AID 2283034). Particulars: primary human bronchial epithelial cells; actives raise or lower the signal. A digest of the protocol:
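Human primary bronchial epithelial cells were exposed to chemicals for 24 hours, after which IP-10 levels were measured by ELISA. Data were fitted bidirectionally against DMSO, which served as the negative control and activity baseline.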

Read-out in assay [5]: Monokine induced gamma interferon (MIG), CXCL9 (gene 4283)
The assay is described as follows: BSK_BE3C_MIG: BioMAP Diversity Plus: BE3C Assay for Monokine induced gamma interferon (MIG) Biomarker Activity (AID 2283035).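 Also: MIG protein measured by ELISA in BE3C cultures after 24 h of dosing.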 Particulars: primary human bronchial epithelial cells; actives raise or lower the signal. A digest of the protocol:
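Primary human bronchial epithelial cells treated for 24 h; MIG levels measured by ELISA, fitted bidirectionally versus DMSO. Parallel SRB total-protein staining assessed cytotoxicity.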

Read-out in assay [6]: Transforming growth factor beta 1 (TGFb1), TGFB1 (gene 7040)
As to the kind of experiment: BSK_BE3C_TGFb1: BioMAP Diversity Plus: BE3C Assay for Transforming growth factor beta 1 (TGFb1) Biomarker Activity (AID 2283036). Particulars: primary human bronchial epithelial cells; actives raise or lower the signal. In short, it runs like this:
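Human primary bronchial epithelial cells (BE3C system) were dosed with chemical and TGF-b1 levels measured by ELISA at 24 h. Activity was fitted bidirectionally relative to DMSO negative control as baseline.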

Read-out in assay [7]: Plasminogen activator inhibitor-1 (PAI1), SERPINE1 (gene 5054)
As to the kind of experiment: BSK_BE3C_PAI1: BioMAP Diversity Plus: BE3C Assay for Plasminogen activator inhibitor-1 (PAI1) Biomarker Activity (AID 2283037). As to conditions: primary human bronchial epithelial cells; actives raise or lower the signal. In short, it runs like this: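 Human primary bronchial epithelial cells were exposed to chemical for 24 h, then PAI-1 was quantified by ELISA. Activity was fitted bidirectionally relative to the DMSO negative control baseline.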

Read-out in assay [8]: urokinase plasminogen activator (uPA), PLAU (gene 5328)
As to the kind of experiment: BSK_BE3C_uPA: BioMAP Diversity Plus: BE3C Assay for urokinase plasminogen activator (uPA) Biomarker Activity (AID 2283038).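 Also: uPA protein level quantified by ELISA in cell cultures; uPA read one day after compound addition.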 Particulars: primary human bronchial epithelial cells; actives raise or lower the signal. A digest of the protocol: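 Bronchial epithelial cells (human, primary); chemical 24 h; uPA by ELISA; bidirectional fit vs DMSO. SRB (0.1%, after 10% TCA fixation, 560 nm) in parallel cultures for cytotoxicity.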

Read-out in assay [9]: Urokinase-type plasminogen activator receptor (uPAR), PLAUR (gene 5329)
As to the kind of experiment: BSK_BE3C_uPAR: BioMAP Diversity Plus: BE3C Assay for Urokinase-type plasminogen activator receptor (uPAR) Biomarker Activity (AID 2283039).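 Also: cells exposed to compound for one day before measurement.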 Particulars: primary human bronchial epithelial cells; actives raise or lower the signal. A digest of the protocol:
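Primary human bronchial epithelial cells were dosed with chemical and harvested 24 h later; uPAR was quantified by ELISA. Activity was fitted bidirectionally against DMSO as negative control and baseline.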

Read-out in assay [10]: Interleukin-6 (IL6), IL6 (gene 3569)
The assay is described as follows: BSK_CASM3C_IL6: BioMAP Diversity Plus: CASM3C Assay for Interleukin-6 (IL6) Biomarker Activity for (AID 2283040). As to conditions: primary human coronary artery smooth muscle cells; actives raise or lower the signal.

Read-out in assay [11]: Tissue plasminogen activator (tPA), PLAT (gene 5327)
As to the kind of experiment: BSK_BE3C_tPA: BioMAP Diversity Plus: BE3C Assay for Tissue plasminogen activator (tPA) Biomarker Activity (AID 2283041).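 Also: tPA level quantified by ELISA one day after compound addition.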 Particulars: primary human bronchial epithelial cells; actives raise or lower the signal. A digest of the protocol:
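Human primary bronchial epithelial cells were dosed with chemical and tPA biomarker levels measured by ELISA 24 hours later. Activity was fitted bidirectionally against DMSO as negative control and baseline.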

Read-out in assay [12]: Interleukin-8 (IL8), CXCL8 (gene 3576)
As to the kind of experiment: BSK_CASM3C_IL8: BioMAP Diversity Plus: CASM3C Assay for Interleukin-8 (IL8) Biomarker Activity (AID 2283042).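 Also: IL-8 protein level quantified by ELISA.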 As to conditions: primary human coronary artery smooth muscle cells; actives raise or lower the signal.

Read-out in assay [13]: Human Leukocyte Antigen - DR isotype (HLADR), HLA-DRA (gene 3122)
The assay is described as follows: BSK_CASM3C_HLADR: BioMAP Diversity Plus: CASM3C Assay for Human Leukocyte Antigen - DR isotype (HLADR) Biomarker Activity (AID 2283043).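 Also: cell-surface HLA-DR protein level quantified by ELISA.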 Particulars: primary human coronary artery smooth muscle cells; actives raise or lower the signal.

Read-out in assay [14]: Macrophage colony-stimulating factor (MCSF), CSF1 (gene 1435)
As to the kind of experiment: BSK_CASM3C_MCSF: BioMAP Diversity Plus: CASM3C Assay for Macrophage colony-stimulating factor (MCSF) Biomarker Activity (AID 2283044).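 Also: M-CSF protein amount quantified by ELISA after 24 h exposure.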 Particulars: primary human coronary artery smooth muscle cells; actives raise or lower the signal.

Read-out in assay [15]: Low-density lipoprotein receptor (LDLR), LDLR (gene 3949)
As to the kind of experiment: BSK_CASM3C_LDLR: BioMAP Diversity Plus: CASM3C Assay for Low-density lipoprotein receptor (LDLR) Biomarker Activity (AID 2283045).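 Also: LDLR protein level on the cell surface quantified by ELISA.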 Particulars: primary human coronary artery smooth muscle cells; actives raise or lower the signal.

Read-out in assay [16]: Monocyte Chemoattractant Protein-1 (MCP1), CCL2 (gene 6347)
As to the kind of experiment: BSK_CASM3C_MCP1: BioMAP Diversity Plus: CASM3C Assay for Monocyte Chemoattractant Protein-1 (MCP1) Biomarker Activity (AID 2283046).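 Also: MCP-1 level quantified by ELISA 24 h after dosing.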 As to conditions: primary human coronary artery smooth muscle cells; actives raise or lower the signal.

The nature of assay [17]: BSK_CASM3C_Proliferation: Cell Proliferation Assessment in the BioMAP Diversity Plus: CASM3C Assay (AID 2283047).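 Also: sulforhodamine B total protein stain as relative cell number at 560 nm; sub-confluent cells exposed 48 h before staining; fitted both ways against DMSO so gain or loss of cell number.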 Particulars: primary human coronary artery smooth muscle cells.
Read-out in assay [18]: Monokine induced gamma interferon (MIG), CXCL9 (gene 4283)
As to the kind of experiment: BSK_CASM3C_MIG: BioMAP Diversity Plus: CASM3C Assay for Monokine induced gamma interferon (MIG) Biomarker Activity (AID 2283048). Particulars: primary human coronary artery smooth muscle cells; actives raise or lower the signal.

Read-out in assay [19]: serum amyloid A (SAA), SAA1 (gene 6288)
As to the kind of experiment: BSK_CASM3C_SAA: BioMAP Diversity Plus: CASM3C Assay for serum amyloid A (SAA) Biomarker Activity (AID 2283049).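 Also: SAA protein level quantified by ELISA.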 As to conditions: primary human coronary artery smooth muscle cells; actives raise or lower the signal.

A short description of assay [20]: BSK_CASM3C_SRB: Viability Assessment in the BioMAP Diversity Plus: CASM3C Assay (AID 2283050).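 Also: total protein by SRB staining as cytotoxicity measure in parallel cultures.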 Particulars: primary human coronary artery smooth muscle cells.

Activity calls are given as the source filed them. The calls were made as follows: active = hit-call score of the fitted dose curve at least 0.9, where 1 is the maximum; inactive = score below 0.9.

With `Oc1ccc(Cl)cc1Cl`, the result in [1], in [2], in assay [3], in assay [4], in [5] and in assay [6] was inactive. Moreover, the result in assay [7], in assay [8], in assay [9], in [10], in assay [11] and in assay [12] was inactive. In addition, the outcome in [13], in assay [14], in assay [15], in [16], in assay [17] and in [18] was inactive. Also, the result in assay [19] and in assay [20] was inactive.

On to `Nn1cnnc1`, for which the outcome in assay [1], in [2], in assay [3], in assay [4], in assay [5] and in assay [6] was inactive. The outcome in assay [7], in [8], in [9], in assay [10], in assay [11] and in assay [12] was inactive. The result in assay [13], in assay [14], in assay [15], in [16], in assay [17] and in assay [18] was inactive. The result in assay [19] and in [20] was inactive.

For `Cc1cc(-c2ccc(N)c(C)c2)ccc1N`, the outcome in [1], in assay [2], in [3], in assay [4], in assay [5] and in assay [6] was inactive. The outcome in assay [7], in [8], in assay [9], in assay [10], in [11] and in [12] was inactive. In addition, the outcome in assay [13], in assay [14], in [15], in assay [16], in assay [17] and in assay [18] was inactive. Moreover, the outcome in [19] and in assay [20] was inactive.

Turning to `Sc1ccccc1`, the result in assay [1], in assay [2], in assay [3], in [4], in assay [5] and in assay [6] was inactive. Further, the outcome in [7], in [8], in assay [9], in assay [10], in [11] and in assay [12] was inactive. Further, the result in [13], in assay [14], in [15], in assay [16], in assay [17] and in assay [18] was inactive. Besides, the outcome in assay [19] and in [20] was inactive.

As usually defined, the AC50 is the concentration at which the activity in the assay is half-maximal. Turning to `N#Cc1ccc(N(CC(N)=O)CC(F)(F)F)cc1C(F)(F)F`, the result in [1], in assay [2], in [3], in [4], in assay [5] and in assay [6] was inactive. Besides, the outcome in assay [7], in assay [8], in assay [9], in assay [10], in [11] and in [12] was inactive. For the same compound, the outcome in [13], in assay [14], in assay [15], in [17], in [18] and in [19] was inactive. Further, in [20], the outcome was inactive. In addition, the AC50 in assay [16] was 335 nM (active).
